# Source: the supplement of paper PMC8728848
# The entries come from a sample that favours the strongest signals as a whole.
# Tests used:
# Assay in all cases: glycan array binding signal (z-score within array); higher = stronger binding
# Conditions in all cases: glycan notation: IUPAC condensed, linker removed
# [1] = target: Fuc(a1-2)Gal(b1-4)GlcNAc(b1-2)Man(a1-3)[Fuc(a1-2)Gal(b1-4)GlcNAc(b1-2)Man(a1-6)]Man(b1-4)GlcNAc(b1-4)[Fuc(a1-6)]GlcNAc
# Summary of the method: (§1)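 Negative Z-scores can be read as non-binding. The Z-score is calculated within each array and then averaged across arrays of one protein sequence at different concentrations or buffers and across linkers. Arrays, 3228 in all, were curated from the Consortium for Functional Glycomics database and kept only where the protein sequence was available.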
# [2] = target: Fuc(a1-2)Gal(b1-4)[Fuc(a1-3)]GlcNAc(b1-2)[Fuc(a1-2)Gal(b1-4)[Fuc(a1-3)]GlcNAc(b1-4)]Man(a1-3)[Fuc(a1-2)Gal(b1-4)[Fuc(a1-3)]GlcNAc(b1-2)Man(a1-6)]Man(b1-4)GlcNAc(b1-4)GlcNAc
# Summary of the method: as §1
# [3] = target: Fuc(a1-3)[Gal3S(b1-4)]GlcNAc
# Summary of the method: as §1
# [4] = target: Fuc(a1-3)[Gal3S(b1-4)]GlcNAc6S
# Summary of the method: as §1
# [5] = target: Fuc(a1-3)[GalNAc(b1-4)]GlcNAc
# Summary of the method: as §1
# Gal(a1-3)Gal(b1-3)GlcNAc = target: Gal(a1-3)Gal(b1-3)GlcNAc
# Summary of the method: as §1
# [6] = target: Gal(a1-3)Gal(b1-3)GlcNAc(b1-2)Man(a1-3)[Gal(a1-3)Gal(b1-3)GlcNAc(b1-2)Man(a1-6)]Man(b1-4)GlcNAc(b1-4)GlcNAc
# Summary of the method: as §1
# [7] = target: Gal(a1-3)Gal(b1-3)GlcNAc(b1-3)GalNAc
# Summary of the method: as §1
# Gal(a1-4)GlcNAc = target: Gal(a1-4)GlcNAc
# Summary of the method: as §1
# Gal(b1-2)Gal = target: Gal(b1-2)Gal
# Summary of the method: as §1
# [8] = target: Gal(b1-3)GlcNAc(a1-6)Gal(b1-4)GlcNAc
# Summary of the method: as §1
# [9] = target: Gal(b1-3)GlcNAc(b1-2)Man(a1-3)[Gal(b1-3)GlcNAc(b1-2)Man(a1-6)]Man(b1-4)GlcNAc(b1-4)GlcNAc
# Summary of the method: as §1
# [10] = target: Gal(b1-3)GlcNAc(b1-3)Gal(b1-4)GlcNAc(b1-2)Man(a1-3)[Gal(b1-3)GlcNAc(b1-3)Gal(b1-4)GlcNAc(b1-2)Man(a1-6)]Man(b1-4)GlcNAc(b1-4)GlcNAc
# Summary of the method: as §1
# [11] = target: Gal(b1-3)GlcNAc(b1-3)GalNAc
# Summary of the method: as §1
# [12] = target: Gal(b1-4)GlcNAc(b1-2)Man(a1-3)Man(b1-4)GlcNAc(b1-4)GlcNAc
# Summary of the method: as §1
# [13] = target: Gal(b1-4)GlcNAc(b1-2)Man(a1-3)[Man(a1-6)]Man(b1-4)GlcNAc(b1-4)GlcNAc
# Summary of the method: as §1
# [14] = target: Gal(b1-4)GlcNAc(b1-2)[Gal(b1-4)GlcNAc(b1-4)]Man(a1-3)[GlcNAc(b1-4)][Gal(b1-4)GlcNAc(b1-2)Man(a1-6)]Man(b1-4)GlcNAc(b1-4)GlcNAc
# Summary of the method: as §1
# [15] = target: Gal(b1-4)GlcNAc(b1-3)Gal(b1-4)GlcNAc(b1-2)Man(a1-3)[Gal(b1-4)GlcNAc(b1-3)Gal(b1-4)GlcNAc(b1-2)Man(a1-6)]Man(b1-4)GlcNAc(b1-4)GlcNAc
# Summary of the method: as §1
# [16] = target: Gal(b1-4)GlcNAc(b1-3)Gal(b1-4)GlcNAc(b1-2)[Gal(b1-4)GlcNAc(b1-3)Gal(b1-4)GlcNAc(b1-6)]Man(a1-6)[Gal(b1-4)GlcNAc(b1-3)Gal(b1-4)GlcNAc(b1-2)Man(a1-3)]Man(b1-4)GlcNAc(b1-4)GlcNAc
# Summary of the method: as §1
# [17] = target: GalNAc(a1-3)GalNAc(b1-3)Gal(a1-4)Gal(b1-4)GlcNAc
# Summary of the method: as §1
# GalNAc(b1-4)Gal(b1-4)Glc = target: GalNAc(b1-4)Gal(b1-4)Glc
# Summary of the method: as §1
# [18] = target: GalNAc(b1-4)GlcNAc(b1-3)GalNAc(b1-4)GlcNAc
# Summary of the method: as §1
# GalNAc(b1-4)GlcNAc6S = target: GalNAc(b1-4)GlcNAc6S
# Summary of the method: as §1
# GalNAc3S(b1-4)GlcNAc3S = target: GalNAc3S(b1-4)GlcNAc3S
# Summary of the method: as §1
# Glc(a1-4)Glc = target: Glc(a1-4)Glc
# Summary of the method: as §1
# [19] = target: Glc(a1-4)Glc(a1-4)Glc(a1-4)Glc
# Summary of the method: as §1
# [20] = target: GlcNAc(b1-3)Gal(b1-3)GalNAc
# Summary of the method: as §1
binder,measurement,setting,value
SAOUHSC 00176 (Staphylococcus aureus) (protein) MSKILKCITLAVVMLLIVTACGPNRSKEDIDKALNKDNSKDKPNQLTMWVDGDKQMAFYKKITDQYTKKTGIKVKLVNIGQNDQLENISLDAPAGKGPDIFFLAHDNTGSAYLQGLAAEIKLSKDELKGFNKQALKAMNYDNKQLALPAIVETTALFYNKKLVKNAPQTLEEVEANAAKLTDSKKKQYGMLFDAKNFYFNYPFLFGNDDYIFKKNGSEYDIHQLGLNSKHVVKNAERLQKWYDKGYLPKAATHDVMIGLFKEGKVGQFVTGPWNINEYQETFGKDLGVTTLPTDGGKPMKPFLGVRGWYLSEYSKHKYWAKDLMLYITSKDTLQKYTDEMSEITGRVDVKSSNPNLKVFEKQARHAEPMPNIPEMRQVWEPMGNASIFISNGKNPKQALDEATNDITQNIKILHPSQNDKKGD,glycan array binding signal (z-score),[1],0.688
same,glycan array binding signal (z-score),[2],0.546
same,glycan array binding signal (z-score),[3],-0.097
same,glycan array binding signal (z-score),[4],-0.175
same,glycan array binding signal (z-score),[5],-0.119
same,glycan array binding signal (z-score),Gal(a1-3)Gal(b1-3)GlcNAc,-0.106
same,glycan array binding signal (z-score),[6],0.584
same,glycan array binding signal (z-score),[7],-0.107
same,glycan array binding signal (z-score),Gal(a1-4)GlcNAc,-0.034
same,glycan array binding signal (z-score),Gal(b1-2)Gal,-0.068
same,glycan array binding signal (z-score),[8],-0.122
same,glycan array binding signal (z-score),[9],1.06
same,glycan array binding signal (z-score),[10],-0.007
same,glycan array binding signal (z-score),[11],-0.105
same,glycan array binding signal (z-score),[12],-0.068
same,glycan array binding signal (z-score),[13],1.03
same,glycan array binding signal (z-score),[14],0
same,glycan array binding signal (z-score),[15],0.017
same,glycan array binding signal (z-score),[16],0.619
same,glycan array binding signal (z-score),[17],-0.027
same,glycan array binding signal (z-score),GalNAc(b1-4)Gal(b1-4)Glc,0.067
same,glycan array binding signal (z-score),[18],-0.092
same,glycan array binding signal (z-score),GalNAc(b1-4)GlcNAc6S,-0.057
same,glycan array binding signal (z-score),GalNAc3S(b1-4)GlcNAc3S,-0.084
same,glycan array binding signal (z-score),Glc(a1-4)Glc,4.5
same,glycan array binding signal (z-score),[19],23.6
same,glycan array binding signal (z-score),[20],-0.061
